Rows were chosen to be rich in hits. Some 19% of all compounds tested hit in one or more screens of this group.
HT1080NT lethal: kills 2HG-producing HT-1080-NT fibrosarcoma cells. HT-1080-NT fibrosarcoma viability, CellTiter-Glo ATP luminescence, 48 h. Potency, µM (series often up to 46.1 µM), for the others: at the highest dose activity, negative = less viability, most hits filed as cytotoxic. 1.6% of 360,000 active;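 note: NT is the 2HG producing partner of a matched IDH1 knockdown line; potency is the fitted concentration of half-maximal effect; 0% = DMSO-treated cells and -100% = media-only wells without cells; nearly all actives have a fitted effect of over 55% in size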
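Fibrosarcoma NT cells, 750 per well in 5% FBS RPMI, were exposed to compound for 48 hours. Viability: CellTiter-Glo luminescence.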
TDP1 cell noCPT: qHTS for Inhibitors of human tyrosyl-DNA phosphodiesterase 1 (TDP1): qHTS in cells in absence of CPT; DT40 Tdp1-/- hTDP1 cells, no CPT, ATP luminescence, 48 h; Potency, µM (series often up to 46.2 µM), for the others: at the top dose activity change, negative = growth inhibition, actives largely listed as inhibitors; 15% of 420,000 active; note: potency is the fitted concentration of half-maximal effect; nearly all actives have a fitted effect of over 55% in size
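No-CPT arm: Tdp1-/-;hTDP1 DT40 cells (400/well) plus compounds, incubated ≥48 hr at 37 °C. Readout CellTiter-Glo luminescence.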
HT1080 IDH1KD tx: HT-1080 IDH1 knockdown cell toxicity (counter line); HT-1080 IDH1 knockdown viability, ATP luminescence, 48 h; Potency, µM (doses to about 46.1 µM), for inactives: top-dose activity, negative = toxicity, usual class: cytotoxic; 2% of 360,000 active;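 note: potency is the fitted concentration of half-maximal effect; 0% = DMSO wells and -100% = cell-free medium wells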
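% activity derives from luminescence (CellTiter-Glo), normalised to DMSO and no-cell wells. HT-1080-IDH1KD cells, 750/well, had 48 h compound exposure at 37 °C.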
IL-1B inflam inh: inhibitors of inflammasome signaling (IL-1 beta secretion) | THP-1 LPS/ATP IL-1B secretion, AlphaLISA, 16 h; active compounds read low | activity change, % at 57.5 µM | 4.7% of 360,000 active; in the data active = activity change below about -50%; inconclusive = mostly about -30% to -49%
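THP-1 cells pretreated 1 hr with compounds (up to 57.5 uM final), then stimulated with LPS (250 ng/mL final) plus ATP (1.25 mM final); secreted IL-1B measured by AlphaLISA after 16 hr, decreased signal indicating inhibition.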
TDP1 cell CPT: DT40-hTDP1 cell growth loss with CPT; 12% of 420,000 active; chicken DT40 Tdp1-/-;hTDP1 cells + 20 nM CPT, ATP luminescence, 48 h; Potency, µM (top dose mostly 46.2 µM), for the others: at the top dose activity change, negative = growth inhibition, actives largely listed as inhibitors; note: potency is the fitted concentration of half-maximal effect; nearly all actives have a fitted effect of over 55% in size
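Chicken DT40 Tdp1-/- cells stably complemented with human TDP1 were seeded at 400 cells/well in medium containing 20 nM camptothecin, exposed to pin-transferred compounds, and grown at 37 °C for at least 48 hr. Viability was read as ATP luminescence.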
Starred values were filed as active, the others as inactive; i = inactive; ? = inconclusive; · = not tested or not shown. Unless noted, calls come from the whole dose curve; as a rule, active = well fitted curve in the direction sought with a large enough effect; inconclusive = small, poorly fitted or top-dose-only effect, or another doubt; inactive = no such curve, though single readings can be large; an effect the other way counts as inactive or inconclusive. Unless noted, % is set by controls: 0 for no effect and ±100 for the full control effect.

SMILES	HT1080NT lethal	TDP1 cell noCPT	HT1080 IDH1KD tx	IL-1B inflam inh	TDP1 cell CPT
CC(=O)N1CCC(N(CCCOC(C)C)S(=O)(=O)c2ccc([N+](=O)[O-])cc2)CC1	2%	-10%	0%	-15	-26%
Cc1cccc(C)c1NC(=O)C(c1ccccc1F)n1c(=O)c(-c2ccco2)nc2ccccc21 (centres undefined)	-10%	21µM*	1%	-11	?
CC(=O)Oc1cc2c(C(=O)NCCCN3CCOCC3)c(C)oc2c2ccccc12	?	21µM*	?	17	15µM*
O=C(C[C@H]1C[C@H](C(=O)N2CCCCC2)[C@@]2(CCc3ccccc3)c3[nH]c4ccc(Cl)cc4c3CCN2C1=O)NCc1cccc(C(F)(F)F)c1	8%	12µM*	0%	?	13µM*
COc1ccc(CNC(=O)CCCn2nc(C)c3c(C)n(-c4ccccc4)nc3c2=O)cc1	4%	?	10%	?	-3%
CSc1ccccc1OCc1cc(C(=O)NCCn2nc(C)cc2C)no1	1%	?	-3%	10	12µM*
CC(=O)CC1(O)C(=O)N(Cc2ccccc2)c2ccccc21 (centres undefined)	1%	?	0%	14	?
CC1(C)Cc2c(c(N3CCOCC3)nc3sc4c(NCC5CCCO5)nnnc4c23)CS1 (centres undefined)	3%	?	0%	16	-27%
N=c1n(CC(=O)c2cccc([N+](=O)[O-])c2)c2ccccc2n1Cc1ccccc1	-23%	21µM*	?	-104*	16µM*
COc1ccc(C(=O)NCc2ccc3[nH]c(C)cc3c2)cc1OC	-4%	-5%	1%	-10	-6%
O=C(CSc1ccc2nnc(-c3ccc(Cl)cc3)n2n1)N1CCCc2ccccc21	14%	23µM*	15%	0	-66%
COc1ccccc1C(=O)COC(=O)Cc1n[nH]c(=O)c2ccccc12	6%	-27%	0%	6	1%
COc1ccc2cc3cc(C(=O)NCCCN4CCc5ccccc5C4)sc3nc2c1	10%	?	1%	?	?
O=[N+]([O-])c1ccc(Nc2nc(NC3CCCCC3)nc(N3CCCC3)n2)cc1	7%	23µM*	17%	-24	26µM*
Cc1nc(C)c(-c2ccc(SCC(=O)Nc3ccccc3)nn2)s1	-13%	26µM*	-21%	i	23µM*
CCN(CC)CCn1c2c(c(SCC(=O)Nc3ccc(C(C)C)cc3)nc1=O)CCCC2	-2%	?	0%	-50*	?
CN(CC1CCCN(CCc2cccc(C(F)(F)F)c2)C1)C(=O)c1cc2ccccc2o1 (centres undefined)	-1%	13µM*	-12%	-60*	?
Cc1ccc(O)c(NC(=O)CSc2n[nH]c(-c3ccccc3)n2)c1	-8%	16µM*	-22%	88	?
Cc1ccc(N2CCN(S(=O)(=O)c3ccc(F)c(C)c3)CC2)c(C)c1	-12%	?	-25%	22	?
CC(C)(C)NC(=S)N/N=C\c1ccc(-c2ccc([N+](=O)[O-])cc2)o1	13%	9.2µM*	4%	·	9.2µM*
Cc1cc(F)ccc1S(=O)(=O)Nc1ccccc1C(=O)Nc1ncn[nH]1	-1%	-26%	-4%	15	-16%
Clc1ccc(CNc2ccccc2NCc2ccc(Cl)nc2)cn1	-16%	?	-2%	-19	16µM*
COc1ccc(-n2ccn3c(CC(C)(C)CC(=O)O)nnc3c2=O)cc1	·	-6%	·	·	-13%
O=C1CC(N2CCC(c3nc4ccccc4[nH]3)CC2)C(=O)N1c1ccccc1F (centres undefined)	17%	?	0%	-4	26µM*
COC(=O)c1scc(C)c1NS(=O)(=O)c1ccc(NC(C)=O)cc1	26%	-28%	17%	-9	21%
SMILES	HT1080NT lethal	TDP1 cell noCPT	HT1080 IDH1KD tx	IL-1B inflam inh	TDP1 cell CPT
C=CC#CC[N+]1(CC#Cc2ccccc2)CCOCC1	-1%	-13%	1%	-9	1%
COc1ccc(-c2csc(/C(C#N)=C(\O)CSc3nccn3C)n2)cc1OC	-11%	15µM*	-7%	-15	?
O=C(CN1CCN(Cc2ccccc2F)C1=O)NCc1ccco1	-5%	-7%	1%	-8	13%
CC(C)(CNC(=O)c1ccc(S(=O)(=O)Nc2ccc(Cl)cc2)cc1)N1CCOCC1	-13%	?	-12%	47	?
Cc1cc(Cl)ccc1OCC(=O)NCc1ccncc1	9%	?	10%	-1	?
COc1cccc(CC2(CO)CCCN(Cc3c(C)cc(C)cc3-n3cccn3)C2)c1 (centres undefined)	?	15µM*	?	-10	21µM*
Cn1c(=O)c2c(nc(NC3CCCCC3)n2CC(O)COc2ccccc2)n(C)c1=O (centres undefined)	-2%	23µM*	-7%	-5	?
Cc1cccc(-c2nc(CSCC(=O)N3CCN(c4cccc(C)c4C)CC3)c(C)o2)c1	·	?	·	·	18µM*
Cc1ccc(CSc2c(C)cnc3c2c(=O)n(C)c(=O)n3C)cc1	·	?	·	·	23µM*
Cc1cccc(N=C2NC(=O)/C(=C/c3cccn3C)S2)c1	-16%	18µM*	-28%	7	?
C[C@H](CO)N1C[C@H](C)[C@@H](CN(C)Cc2ccc(C(=O)O)cc2)Oc2c(cccc2N(C)C)C1=O	13%	-3%	14%	14	-1%
C[C@H](NC(=O)C[C@@H]1CC[C@H]2[C@@H](COC[C@H](O)CN2Cc2ccc(C(F)(F)F)cc2)O1)c1ccccc1	3%	21µM*	-2%	1	18µM*
Cn1cc(S(=O)(=O)c2ccccc2)c(=O)c2cc(F)c(N3CCOCC3)cc21	16%	?	9%	0	?
CC(=O)N(C(C)=O)c1ncc2c([nH]c3ccccc32)c1C#N	11µM*	?	7.1µM*	-6	?
Cc1c(Cl)cccc1NC(=O)C(=O)NCC(c1cccnc1)N1CCN(c2ccccc2)CC1 (centres undefined)	·	21µM*	·	·	16µM*
Cc1cccc(-n2nc3c(c2NC(=O)c2ccc4c(c2)OCO4)CS(=O)(=O)C3)c1C	1%	20%	2%	?	-8%
O=C(C[n+]1cc(-c2ccccc2)n2c1CCC2)N1c2ccccc2Sc2ccccc21	1%	2.6µM*	-23%	i	5.2µM*
CCOC(=O)c1ccccc1NC(=O)CN(c1ccccc1C)S(C)(=O)=O	2%	16µM*	-4%	13	?
COc1cc2cnc(-c3ccccc3)c(-c3cc(OC)c(OC)c(OC)c3)c2cc1OC	-28%	13µM*	?	-51*	?

Assay outcomes as filed in PubChem.
